PubChem BioAssay (Tox21)
Results filed as inconclusive are left out. Active and inactive are the calls of the source. Unless noted, calls come from the whole dose curve.

Legend:
[1] = biological target: Acetylcholinesterase (Homo sapiens) (UniProt P22303); assay: Acetylcholinesterase (AChE) small molecule antagonists: colormetric cell-based qHTS assay (AID 1347395); note: nearly all actives have a fitted effect of over 30% in size; note: potency is the fitted concentration of half-maximal effect
Outline: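 In this cell-based qHTS, attached SH-SY5Y cells were treated with test chemicals for 30 min, after which acetylthiocholine hydrolysis was followed by DTNB colour development over 90 min at 37 C.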

[2] = biological target: Acetylcholinesterase (Homo sapiens) (UniProt P22303); assay: Acetylcholinesterase (AChE) small molecule antagonists: enzyme-based qHTS assay (AID 1347397); conditions: Potency: AChE enzyme activity inhibition; outcome: AChE enzyme activity inhibition; note: nearly all actives have a fitted effect of over 55% in size
Outline: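 Colorimetric DTNB readout of acetylthiocholine hydrolysis, 10 min at room temperature, after 30 min room-temperature exposure of 50 mU/mL recombinant human enzyme to compound; DMSO vehicle control.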

[3] = biological target: Acetylcholinesterase (Homo sapiens) (UniProt P22303); assay: Acetylcholinesterase (AChE) small molecule antagonists: fluorescence cell-based qHTS assay (AID 1347398); conditions: Potency: AChE activity; outcome: AChE activity; note: nearly all actives have a fitted effect of over 50% in size
Outline: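 Cellular AChE activity read as thiocholine from acetylthiocholine hydrolysis, detected by Thiolite Green fluorescence at 490/520 nm after 40 min at room temperature. Compounds were pre-incubated 30 min at 37 C on adherent SH-SY5Y cells.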

[4] = biological target: Acetylcholinesterase (Homo sapiens) (UniProt P22303); assay: Acetylcholinesterase (AChE) small molecule antagonists: enzyme-based qHTS assay with human liver microsomes (AID 1347399); conditions: Potency: qHTS inhibition; outcome: qHTS inhibition; note: nearly all actives have a fitted effect of over 60% in size
Outline: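 Recombinant human AChE (50 mU/mL in the enzyme mix) and human liver microsomes (0.25 mg/mL final) were preincubated with compound and NADPH (0.25 mg/mL final) for 30 min at 37 C. Acetylthiocholine/DTNB was then added; thiocholine was read colorimetrically after 10 min at room temperature.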

[5] = qHTS assay for small molecule agonists of the p53 signaling pathway (AID 651631); note: nearly all actives have a fitted effect of over 15% in size
Outline: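 Quantitative high-throughput format: 4,000 p53RE-bla HCT-116 cells/well, 5 h pre-incubation, 16 h compound exposure at 37 °C, 2 h room-temperature substrate step, fluorescence intensity measured.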

[6] = biological target: Glucocorticoid receptor (Homo sapiens) (UniProt P04150); assay: qHTS assay to identify small molecule antagonists of the glucocorticoid receptor (GR) signaling pathway (AID 720692; active = well fitted inhibition curve with a large enough effect in the signal ratio in the repeat runs, not every such curve was filed as active; the % refers to the signal ratio)
Outline: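 Antagonism was scored as loss of dexamethasone-driven (5 nM final) reporter signal in HeLa cells bearing a glucocorticoid response element–beta-lactamase construct, after 18 h compound exposure at 37 C and 2 h FRET substrate loading.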

Aromatase (Homo sapiens) = Aromatase (Homo sapiens) (UniProt P11511); assay: qHTS assay to identify aromatase inhibitors (AID 743083; active = well fitted curve in the direction sought with a large enough effect in the repeat runs; an effect the other way counts as inactive or inconclusive; note: series mostly up to about 70 µM; nearly all actives have a fitted effect of over 55% in size)
[7] = biological target: Aryl hydrocarbon receptor (Homo sapiens) (UniProt P35869); assay: qHTS assay to identify small molecule that activate the aryl hydrocarbon receptor (AhR) signaling pathway (AID 743085; active = well fitted curve in the direction sought with a large enough effect in the repeat runs; an effect the other way counts as inactive or inconclusive;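 note: HG2L7.5c1 human HepG2 liver cells with stably integrated DRE-driven firefly reporter; series mostly up to about 70 µM; nearly all actives have a fitted effect of over 15% in size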)
Outline: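 24 h compound exposure, 37C, HepG2-derived HG2L7.5c1 cells with DRE-responsive luciferase. Readouts: fluorescence viability, then luminescence at room temperature after 30 min.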

[8] = biological target: Peroxisome proliferator-activated receptor delta (Homo sapiens) (UniProt Q03181); assay: qHTS assay to identify small molecule antagonists of the peroxisome proliferator-activated receptor delta (PPARd) signaling pathway (AID 743215; active = well fitted inhibition curve with a large enough effect in the signal ratio in the repeat runs, not every such curve was filed as active; the % refers to the signal ratio;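 note: cells stimulated with agonist L165041 at 300 nM final during compound exposure; series mostly up to about 62 µM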)
Outline: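 Cells: HEK293H with a UAS-driven beta-lactamase reporter responsive to PPARd. Compounds were co-added with L165041 (300 nM, final) and incubated 17 h at 37 C before a 2 h room-temperature FRET substrate step and fluorescence reading.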

[9] = qHTS assay for small molecule activators of the heat shock response signaling pathway (AID 743210; active = well fitted activation curve with a large enough effect in the signal ratio in the repeat runs, with a control signal flat, not every such curve was filed as active; the % refers to the signal ratio; note: series mostly up to about 63 µM)
Outline: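 Compound exposure lasted 5 h at 37 C in HeLa cells carrying a heat-shock-element-driven beta-lactamase reporter. Read-out: fluorescence intensity after 2.5 h room-temperature loading with LiveBLAzer B/G FRET substrate.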
% is set by controls: 0 for no effect and ±100 for the full control effect.

Aromatase (Homo sapiens), sequence (P11511 whole entry, looked up): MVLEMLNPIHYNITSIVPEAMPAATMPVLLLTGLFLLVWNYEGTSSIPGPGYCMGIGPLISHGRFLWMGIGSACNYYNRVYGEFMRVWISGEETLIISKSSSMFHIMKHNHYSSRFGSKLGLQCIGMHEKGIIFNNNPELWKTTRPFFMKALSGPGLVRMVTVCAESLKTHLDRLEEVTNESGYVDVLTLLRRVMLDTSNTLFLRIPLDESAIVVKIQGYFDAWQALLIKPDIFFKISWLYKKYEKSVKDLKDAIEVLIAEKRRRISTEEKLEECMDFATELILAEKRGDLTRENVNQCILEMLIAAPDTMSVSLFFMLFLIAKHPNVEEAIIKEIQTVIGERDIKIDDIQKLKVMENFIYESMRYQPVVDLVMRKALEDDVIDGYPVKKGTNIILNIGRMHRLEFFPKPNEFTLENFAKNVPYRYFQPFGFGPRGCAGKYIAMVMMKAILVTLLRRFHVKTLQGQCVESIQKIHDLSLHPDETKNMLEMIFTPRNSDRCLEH
Acetylcholinesterase (Homo sapiens), sequence (P22303 whole entry, looked up): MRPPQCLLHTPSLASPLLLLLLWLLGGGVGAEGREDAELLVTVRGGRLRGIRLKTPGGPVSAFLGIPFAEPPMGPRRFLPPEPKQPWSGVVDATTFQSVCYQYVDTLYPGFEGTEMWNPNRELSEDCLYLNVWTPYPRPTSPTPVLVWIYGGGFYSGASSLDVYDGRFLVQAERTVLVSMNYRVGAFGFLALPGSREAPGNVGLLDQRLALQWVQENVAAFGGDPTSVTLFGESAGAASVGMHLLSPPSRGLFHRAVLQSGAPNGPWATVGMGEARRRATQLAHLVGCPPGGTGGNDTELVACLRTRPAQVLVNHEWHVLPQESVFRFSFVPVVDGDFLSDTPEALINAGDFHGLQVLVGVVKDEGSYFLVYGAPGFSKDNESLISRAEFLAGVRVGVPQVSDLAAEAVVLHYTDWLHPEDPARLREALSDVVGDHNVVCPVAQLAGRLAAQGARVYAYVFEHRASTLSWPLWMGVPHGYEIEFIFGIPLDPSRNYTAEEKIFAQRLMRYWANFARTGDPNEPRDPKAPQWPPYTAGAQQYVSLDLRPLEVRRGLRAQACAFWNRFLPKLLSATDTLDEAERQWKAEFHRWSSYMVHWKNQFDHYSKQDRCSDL
Aryl hydrocarbon receptor (Homo sapiens), sequence (P35869 whole entry, looked up): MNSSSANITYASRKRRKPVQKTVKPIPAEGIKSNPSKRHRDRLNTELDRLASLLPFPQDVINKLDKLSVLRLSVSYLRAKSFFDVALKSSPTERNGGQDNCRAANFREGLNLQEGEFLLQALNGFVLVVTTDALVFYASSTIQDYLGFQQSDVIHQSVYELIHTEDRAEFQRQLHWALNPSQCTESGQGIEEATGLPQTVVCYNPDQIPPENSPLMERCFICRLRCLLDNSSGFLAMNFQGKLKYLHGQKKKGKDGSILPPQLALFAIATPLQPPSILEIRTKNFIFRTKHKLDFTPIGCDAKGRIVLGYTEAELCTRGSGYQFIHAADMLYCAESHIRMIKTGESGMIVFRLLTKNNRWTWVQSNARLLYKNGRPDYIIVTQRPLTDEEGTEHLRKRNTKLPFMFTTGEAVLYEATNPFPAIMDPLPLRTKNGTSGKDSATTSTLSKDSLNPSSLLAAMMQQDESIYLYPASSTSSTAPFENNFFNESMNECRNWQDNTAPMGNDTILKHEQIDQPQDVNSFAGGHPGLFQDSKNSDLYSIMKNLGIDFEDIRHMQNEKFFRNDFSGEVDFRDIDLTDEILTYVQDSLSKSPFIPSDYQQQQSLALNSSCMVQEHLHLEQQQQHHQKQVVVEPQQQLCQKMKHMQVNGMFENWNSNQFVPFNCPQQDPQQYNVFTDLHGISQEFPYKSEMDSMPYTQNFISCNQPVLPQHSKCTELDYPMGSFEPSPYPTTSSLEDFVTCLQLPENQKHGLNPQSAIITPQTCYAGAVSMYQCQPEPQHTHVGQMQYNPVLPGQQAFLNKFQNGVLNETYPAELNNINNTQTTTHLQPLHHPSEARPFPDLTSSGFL
Glucocorticoid receptor (Homo sapiens), sequence (P04150 whole entry, looked up): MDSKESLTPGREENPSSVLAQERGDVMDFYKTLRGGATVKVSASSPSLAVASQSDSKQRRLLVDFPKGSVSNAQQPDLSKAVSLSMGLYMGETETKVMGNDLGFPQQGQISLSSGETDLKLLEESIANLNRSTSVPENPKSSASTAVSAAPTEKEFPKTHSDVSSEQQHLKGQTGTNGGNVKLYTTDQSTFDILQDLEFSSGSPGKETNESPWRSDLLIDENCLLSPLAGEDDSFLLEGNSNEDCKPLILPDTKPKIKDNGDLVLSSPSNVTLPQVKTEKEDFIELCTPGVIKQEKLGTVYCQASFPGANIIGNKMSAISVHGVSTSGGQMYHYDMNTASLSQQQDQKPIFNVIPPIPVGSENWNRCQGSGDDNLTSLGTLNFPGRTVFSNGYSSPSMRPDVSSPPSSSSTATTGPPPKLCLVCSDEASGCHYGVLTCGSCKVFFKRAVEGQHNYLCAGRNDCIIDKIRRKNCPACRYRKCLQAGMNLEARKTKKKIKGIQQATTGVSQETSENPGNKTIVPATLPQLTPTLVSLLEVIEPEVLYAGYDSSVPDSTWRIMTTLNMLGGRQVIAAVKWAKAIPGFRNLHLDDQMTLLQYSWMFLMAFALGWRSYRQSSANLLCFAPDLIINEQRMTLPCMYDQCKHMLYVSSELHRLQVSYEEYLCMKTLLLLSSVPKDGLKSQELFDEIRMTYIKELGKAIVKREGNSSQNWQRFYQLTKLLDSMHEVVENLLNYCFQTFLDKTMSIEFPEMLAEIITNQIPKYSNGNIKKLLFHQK
Peroxisome proliferator-activated receptor delta (Homo sapiens), sequence (Q03181 whole entry, looked up): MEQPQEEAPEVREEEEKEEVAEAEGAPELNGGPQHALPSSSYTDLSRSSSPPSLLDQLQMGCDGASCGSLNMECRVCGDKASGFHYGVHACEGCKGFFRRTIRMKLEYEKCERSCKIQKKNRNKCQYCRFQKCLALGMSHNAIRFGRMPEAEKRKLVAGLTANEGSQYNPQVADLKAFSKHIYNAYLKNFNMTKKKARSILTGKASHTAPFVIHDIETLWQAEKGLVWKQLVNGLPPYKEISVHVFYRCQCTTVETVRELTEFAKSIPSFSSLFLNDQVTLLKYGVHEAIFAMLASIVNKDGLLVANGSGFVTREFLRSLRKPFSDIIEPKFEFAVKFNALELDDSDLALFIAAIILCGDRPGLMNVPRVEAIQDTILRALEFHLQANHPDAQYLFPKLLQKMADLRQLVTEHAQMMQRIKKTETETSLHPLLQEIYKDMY

OCC(CO)n1cnc(-c2ccc(F)cc2)c1-c1ccnc(Oc2ccccc2)n1
inactive: Potency [1] | Potency [2] | Potency [3] | Potency [4]

CN(C)CCOc1ccccc1Cc1ccccc1
inactive: Potency [1] | Potency [2] | Potency [3] | Potency [4]

CC1COc2ccccc2N1 (centres undefined)
inactive: Potency [1] | Potency [2] | Potency [3] | Potency [4]

C/C=C(\C)C#N
inactive: Potency [1] | Potency [2] | Potency [3] | Potency [4]

CC(C)=C1CC[C@@H](C)CC1=O
inactive: Potency [1] | Potency [2] | Potency [3] | Potency [4]

CC(=O)OCCC(C)CC(C)(C)C (centres undefined)
inactive: Potency [1] | Potency [2] | Potency [3] | Potency [4]

O/N=C/C=N/O
inactive: Potency [1] | Potency [2] | Potency [3] | Potency [4]

O=C(CCCl)NCCc1ccccc1
inactive: Potency [1] | Potency [2] | Potency [3] | Potency [4]

CC(S)C(=O)NCC(=O)O (centres undefined)
inactive: Potency [1] | Potency [2] | Potency [3] | Potency [4]

CCOC(=O)c1ccccc1
inactive: Potency [1] | Potency [2] | Potency [3] | Potency [4]

CO[Si](CCCCl)(OC)OC
inactive: Potency [1] | Potency [2] | Potency [3] | Potency [4]

OCCC(F)(F)C(F)(F)C(F)(F)C(F)(F)C(F)(F)C(F)(F)F
inactive: Potency [1] | Potency [2] | Potency [3] | Potency [4]

C=CC(C)(CCC=C(C)C)OC(=O)CC (centres undefined)
inactive: Potency [1] | Potency [2] | Potency [3] | Potency [4]

CN1CCCC1
inactive: Potency [1] | Potency [2] | Potency [3] | Potency [4]

Clc1cc(Cl)c(Cl)nc1Cl
inactive: Potency [1] | Potency [2] | Potency [3] | Potency [4]

N#CSCSc1nc2ccccc2s1
inactive: Potency [1] | Potency [2] | Potency [3] | Potency [4]

NCCCNCCSP(=O)(O)O
inactive: activity, negative = inhibition [1] 2.88% [at 10.5 µM] | activity change, negative = inhibition [2] -0.97% [at 10.5 µM] | activity change, negative = inhibition [3] 1.49% [at 10.5 µM] | activity change, negative = inhibition [4] 5.32% [at 10.5 µM]

CCOC(=O)CC#N
inactive: Potency [1] | Potency [2] | Potency [3] | Potency [4]

O=S(=O)(O)c1ccccc1O
inactive: Potency [1] | Potency [2] | Potency [3] | Potency [4]

CN(CC1(C)CCCO1)S(=O)(=O)c1ccc(Cl)c(S(N)(=O)=O)c1 (centres undefined)
inactive: Potency [1] | Potency [2] | Potency [3] | Potency [4]

CC(=O)OCC(=O)[C@@]12OC(C)(C)O[C@@H]1C[C@H]1[C@@H]3C[C@H](F)C4=CC(=O)C=C[C@]4(C)[C@@]3(F)[C@@H](O)C[C@@]12C
inactive: Potency [1] | Potency [2] | Potency [3] | Potency [4]

COC(C)(C)CC(C)=O
inactive: Potency [1] | Potency [2] | Potency [3] | Potency [4]

Cc1cc(C)c(O)c(C(C)(C)C)c1
inactive: Potency [1] | Potency [2] | Potency [3] | Potency [4]

CCC(C=O)CC
inactive: Potency [1] | Potency [2] | Potency [3] | Potency [4]

CC1OC(=O)C(C)OC1=O (centres undefined)
inactive: Potency [1] | Potency [2] | Potency [3] | Potency [4]

CCCCC(CC)CN (centres undefined)
inactive: Potency [1] | Potency [2] | Potency [3] | Potency [4]

C1=C\CC/C=C\CC/C=C\CC/1
inactive: Potency [5] | Potency [6] | Potency [1] | Potency [2] | Potency [3] | Potency [4]

C[N+]12CCC(CC1)C(OC(=O)C(O)(c1ccccc1)c1ccccc1)C2 (centres undefined)
inactive: Potency [5] | Potency [6] | Potency (Aromatase (Homo sapiens)) | outcome [7] | outcome [8] | Potency [1] | Potency [2] | Potency [3] | Potency [4]

Cc1ccc(NC(=O)c2ccc(CN3CCN(C)CC3)cc2)cc1Nc1nccc(-c2cccnc2)n1
inactive: Potency [1] | Potency [2] | Potency [4]

CC1CC(=O)NN=C1c1ccc(NCC(C)(C)NCC(O)COc2cc(Cl)ccc2C#N)cc1 (centres undefined)
active: Potency [1] 24.5 µM
inactive: Potency [2] | Potency [4]

Cc1ccc(N)cc1[N+](=O)[O-]
inactive: Potency [5] | Potency (Aromatase (Homo sapiens)) | Potency [1] | Potency [2] | Potency [3] | Potency [4]

c1ccc(-c2ccc(-c3ccccc3)cc2)cc1
inactive: Potency (Aromatase (Homo sapiens)) | activity, negative = inhibition [1] -0.11% [at 23.6 µM] | activity change, negative = inhibition [2] 0% [at 23.6 µM] | activity change, negative = inhibition [3] 6.58% [at 23.8 µM] | activity change, negative = inhibition [4] 0.417% [at 23.6 µM]

CC(=O)CC(C)C
inactive: Potency [5] | Potency (Aromatase (Homo sapiens)) | outcome [7] | outcome [9] | Potency [1] | Potency [2] | Potency [3] | Potency [4]

C1OCOCO1
inactive: Potency [1] | Potency [2] | Potency [3] | Potency [4]

O=C(CCCN1CCN(c2ccc(F)cc2)CC1)NC1c2ccccc2CSc2ccccc21 (centres undefined)
inactive: Potency [1] | Potency [2] | Potency [4]

O=S(=O)(O)c1cc(S(=O)(=O)O)c2ccc3c(S(=O)(=O)O)cc(S(=O)(=O)O)c4ccc1c2c43
inactive: activity, negative = inhibition [1] -7.76% [at 23.6 µM] | activity change, negative = inhibition [2] -5.03% [at 23.6 µM] | activity change, negative = inhibition [4] 2.76% [at 23.6 µM]
